KB-3-1 cytotox = kills parental KB-3-1 adenocarcinoma cells. 400,000 compounds, 1.4% hits. Potency, µM (series often up to 46.1 µM), most hits filed as cytotoxic. KB-3-1 viability, CellTiter-Glo ATP luminescence, 72 h; also: potency is read from the fitted curve at half-maximal effect; % is scaled to controls: 0 for no effect and ±100 for the full control effect; nearly all actives have a fitted effect of over 60% in size
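Multi-concentration cytotoxicity screen in KB-3-1 cells grown in DMEM lacking phenol red with 10% FBS. After 72 h at 37 °C with compound, ATP-dependent luminescence was recorded.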
KB-V1 MDR tox = kills drug-selected multidrug resistant KB-V1 cells | KB-V1 MDR cells viability, CellTiter-Glo, 72 h | Potency, µM (highest dose often 46.1 µM), actives largely listed as cytotoxic | 400,000 compounds, 3.4% hits | AID 1347076; also: potency is read from the fitted curve at half-maximal effect; % is scaled to controls: 0 for no effect and ±100 for the full control effect; nearly all actives have a fitted effect of over 60% in size
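KB-V1 cells (P-gp-expressing MDR subline of KB-3-1) in phenol-red-free DMEM with 10% FBS were exposed to library compounds over a concentration series for 72 h at 37 degrees C. Viability read by CellTiter-Glo luminescence; concentration-effect curves fitted after normalization.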
MCF10A rereplic = induces DNA re-replication in MCF 10a normal breast cells; MCF 10A DNA re-replication, Hoechst nuclear intensity, 48 h; Potency, µM (doses to about 46.1 µM), without a hit: at the highest dose activity, positive = re-replication, most hits filed as activators; 350,000 compounds, 2.9% hits; also: potency is read from the fitted curve at half-maximal effect; % of control where 0% means no effect; nearly all actives have a fitted effect of over 50% in size
DRD3 antagonist = D3 dopamine receptor (human) antagonism | D3R cells, DiscoveRx beta-arrestin luminescence, antagonist mode; hits give low values | max response, negative = inhibition, % | 360,000 compounds, 2.5% hits; in the data active = max response below about -50%; inconclusive = no clear call, values can overlap the other calls; also: % is scaled to controls: 0 for no effect and ±100 for the full control effect
Target sequence (P35462 whole entry, looked up): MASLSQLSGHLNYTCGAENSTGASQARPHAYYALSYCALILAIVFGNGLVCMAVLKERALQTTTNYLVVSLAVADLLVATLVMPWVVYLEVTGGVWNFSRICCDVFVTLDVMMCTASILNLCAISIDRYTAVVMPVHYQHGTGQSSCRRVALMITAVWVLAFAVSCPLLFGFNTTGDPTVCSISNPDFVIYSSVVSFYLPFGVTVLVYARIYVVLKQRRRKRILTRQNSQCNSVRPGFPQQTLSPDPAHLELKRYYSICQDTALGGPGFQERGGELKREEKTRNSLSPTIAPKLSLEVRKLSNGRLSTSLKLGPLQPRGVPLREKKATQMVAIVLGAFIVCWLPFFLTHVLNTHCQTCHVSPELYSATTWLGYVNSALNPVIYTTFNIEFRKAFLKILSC
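Cells plated overnight at 1500 cells/well, then exposed to library compounds with dopamine controls for 90 minutes at 37 degrees C. DiscoveRx reagent added for 30–60 minutes at room temperature; luminescence read, quantitative HTS format.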
SW480 rerep = induces DNA re-replication in SW480 colon adenocarcinoma cells. 340,000 compounds, 1.8% hits. SW480 DNA re-replication, Hoechst DNA content imaging, 48 h. Potency, µM (doses to about 46.1 µM), without a hit: at the top dose re-replication activation, actives largely listed as activators; also: potency is read from the fitted curve at half-maximal effect; % of control where 0% means no effect; nearly all actives have a fitted effect of over 55% in size
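Cells (250 per well) received 23 nL compound or DMSO by pin tool and were kept 48 hr at 37 C, 5% CO2. Nuclei were then stained with Hoechst for 40 min and scanned for DNA content.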
DRD3 agonist = activates the human D3 dopamine receptor | 410,000 compounds, 0.58% hits | P35462 | D3R DiscoveRx beta-arrestin cells, luminescence, 90 min | AID 652048 | max activation, %; in the data active = max activation above about 30%; also: 0% is about no effect
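Agonist-mode cell screen: cells plated at 1500/well and incubated overnight at 37 °C, then exposed to library compounds for 90 min at 37 °C. Detection reagent was added for 30–60 min at room temperature, and luminescence was read.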
An asterisk follows results filed as active; i = inactive; ? = inconclusive; · = no result shown; ! = not active in a repeat. Hits are enriched below; roughly 8.9% of the tested compounds scored in any of these assays. Unless noted, calls follow the shape of the dose curve; as a rule, active = well fitted curve in the direction sought with a large enough effect; inconclusive = small, poorly fitted or top-dose-only effect, or another doubt; inactive = no such curve, though single readings can be large; an effect the other way counts as inactive or inconclusive.

SMILES	KB-3-1 cytotox	KB-V1 MDR tox	MCF10A rereplic	DRD3 antagonist	SW480 rerep	DRD3 agonist
CC1(C)CC(=O)C2=C(C1)Oc1ncn(Cc3ccco3)c(=N)c1C2c1ccccc1 (centres undefined)	i	?	-3.4%	?	9.1%	-4.4
COc1cccc(C(=O)N2CCCC(c3nc(-c4cccs4)no3)C2)c1 (centres undefined)	i	4.11µM*	6.6%	4.0	0.5%	-13.7
Cc1c(C(=O)NCc2cccc(Br)c2)oc2ccc3c(c12)C(=O)CC(C)(C)O3	·	·	·	·	·	10.0
Cc1ccc(-c2cn(-c3ccc(OC(F)F)cc3)c3[n+]2CCCCC3)cc1	i	i	5.1%	-6.8	-1.1%	-23.7
COc1cc(C(=O)N2CCN(c3cccc(C(F)(F)F)c3)CC2)ccc1OCC(=O)N1CCOCC1	i	18.4µM*	0.3%	-16.9	-3.6%	-7.4
CCOC(=O)c1cnc(SCc2ccccc2)nc1N	i	?	-12.2%	-24.0	5.5%	-24.2
CCc1ccc(Cn2nnc(C(=O)Nc3ccc(C)cc3)c2N)cc1	i	i	·	·	·	-11.2
COc1ccc(C(CC(=O)c2ccc(C)cc2)Nc2ccc([N+](=O)[O-])cc2)cc1 (centres undefined)	?	?	?	-29.5	15.6%	-7.8
CCOc1ccc(/C=C/C(=O)c2ccccc2)cc1OC	i	i	?	11.5	?	3.8
COc1ccc(C(=O)Nc2sc(C(=O)N(C)C)c(C)c2C#N)cc1[N+](=O)[O-]	?	18.4µM*	-61.9%	-22.4	?	-4.9
CCOc1ccc(NC(=O)c2ccc(OCC3CCCO3)cc2)cc1S(=O)(=O)N(CC)CC (centres undefined)	i	2.59µM*	2.6%	-28.1	4.2%	-4.6
Cc1ccccc1CSc1nc2n(n1)C(c1cccs1)C1=C(CCCC1=O)N2 (centres undefined)	i	?	25.9µM*	5.7	?	0.5
COc1ccc(CCNC(=O)CN(c2cc(OC)ccc2OC)S(=O)(=O)c2ccccc2)cc1	i	23.1µM*	-5.8%	25.7	-77.5%	1.8
CCNC(=O)CN(C1CCCCC1)S(=O)(=O)c1ccc(F)cc1	i	13µM*	3.0%	?	0.5%	0.3
O=C(Nc1cccc([N+](=O)[O-])c1)c1ccc2ccccc2c1O	?	4.11µM*	?	?	19.0%	-3.6
Cc1cccc(N2CCN(c3ncnc4onc(C)c34)CC2C)c1 (centres undefined)	·	·	·	·	·	4.0
CCC(Sc1nc2sc(C(=O)OC)c(C)c2c(=O)n1N)C(=O)N(CC)CC (centres undefined)	i	3.66µM*	0.6%	11.0	-7.1%	2.9
Cc1cc(Cl)c2oc(C(=O)N(C)Cc3cc(C)[nH]n3)c(C)c2c1	i	?	24.0%	-6.1	0.1%	0.5
O=C(N/N=C/c1cc(Br)ccc1O)C(=O)Nc1ccccc1OC(F)(F)C(F)F	?	?	?	14.0	?	48.5*
CCOC(=O)c1c(NC(=O)c2cc(-c3ccc(OC)cc3)on2)sc(C)c1C	i	i	·	·	·	0.6
O=C(O)Cn1c(O)c(C=Nc2ccccc2)sc1=S	i	i	-2.8%	-62.7*!	-12.6%	0.2
CCOCCn1c(=O)c2c(nc3n2CCCN3CCc2ccccc2)n(C)c1=O	?	i	15.5%	-0.6	12.7%	2.0
CCCN(CCC)CCNC(=O)C1CCN(c2nc3ccc(CC)cc3s2)CC1	·	·	·	·	·	14.6
Cc1ccc(C2=NC3(CCCC3)N=C2SCC(=O)Nc2ccc3c(c2)OCCO3)cc1	i	i	?	19.3	20.6µM*	1.8
COc1ccc(N2CCN(C(=O)c3nn(C)c4c3CSc3ccccc3-4)CC2)cc1	·	·	·	·	·	4.0
COc1ccc(Nc2nc(-c3ccncc3)nc3ccccc23)cc1	i	?	?	57.7	18.4µM*	3.2
CN(C)c1nc(SCCOC(=O)Nc2ccccc2)nc(N(C)C)n1	i	14.6µM*	1.0%	15.4	-5.9%	7.8
